Reference: PubChem BioAssay (NCI)
This is part of a sample that, as a whole, favours compounds with a hit. Of some 83,000 tested, about 20% had one in any assay.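 Percent growth is the endpoint: 0 to 100 indicates growth inhibition (40 means 60% inhibition), 0 means no net growth, and negative values indicate cell death.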 Values without a mark were called inactive. Calls of active or inactive are those of the source. The calls were made as follows: active = growth percent below 10; inactive = the rest.

The molecules below were run on CCRF-CEM leukemia (assay: NCI-60 one-dose screen, 48 h (100 = growth as untreated, 0 = no growth, -100 = all killed)). Details: 10 µM.
`COc1cccc(O)c1O` showed a growth of 63.8%. Work on `CC(=O)/C(Cc1ccccc1)=N/O` yielded a growth of 99%. `C=CCNC(=O)c1ccc(OC)cc1` was tested, and the growth was 98.4%. `C/C(=N/NC(N)=O)c1ccco1` was tested, and the growth was 106%. `COCCOC(=O)c1ccc(C(C)C)cc1` gave a growth of 90.6%. Work on `C[N+](C)=c1ccc2nc3c(cc(Nc4ccccc4)c4ccccc43)oc-2c1` yielded a growth of 57.8%. For `Cc1cccc(CO)c1`, the growth was 110%. In the case of `Nc1nc(N)c(N=Nc2ccc(C(=O)O)cc2)c(N)n1`, the growth is reported as 102%. `COCCOCCCl` was tested, and the growth was 106%. In the case of `Nc1ncnc2[nH]ncc12`, the growth is reported as 13.1%. `O=[N+]([O-])c1ccc(-c2ncc(-c3ccc(Br)cc3)o2)cc1` showed a growth of 92.6%. Work on `CCOC(=O)CSc1c([N+](=O)[O-])ncn1C` yielded a growth of 94.8%. `CC(C)(O)C#CC#CC(C)(C)O` was tested, and the growth was 98.6%. For `COc1cc(C2NC(=O)C(C#N)=C(Nc3cccc(C)c3)S2)ccc1O` (configuration not stated), the growth was 76%. Work on `CCOC(=O)Nc1nn[nH]n1` yielded a growth of 95%. With `O=C(NN=C1CCCCC1)C(=O)NN=C1CCCCC1` the growth was 85.6%. For `O=C(CCl)Nc1ccc2c(c1)C(=O)c1ccc(NC(=O)CCl)cc1C2=O`, the growth was -46.9% (active). Molecule `CCCCOC(=O)c1ccc(C(C)C)cc1` has a growth of 112%. For `O=C(NC1CCCCC1)OCc1c(COC(=O)NC2CCCCC2)c(-c2ccc(Cl)c(Cl)c2)n2c1CCC2`, the growth was 32.9%. For `N#CCCN(CCCN1CCOCC1)CN1C(=O)c2ccccc2C1=O`, the growth was 106%. Work on `Cc1ccccc1N=C(c1ccccc1)C1C(=O)c2ccccc2C1=O` yielded a growth of 65.1%. For `O=c1[nH]cc(Cl)cc1O`, the growth was 49%. `CC(C)OC(C(=O)O)c1ccccc1` (configuration not stated) was tested, and the growth was 91.9%. In the case of `CCCOC(=O)C(O)c1ccccc1` (configuration not stated), the growth is reported as 88.8%. In the case of `COc1ccccc1NC(=O)c1cc2cc(Br)ccc2cc1O`, the growth is reported as -4.98% (active). For `OCCN1CCOCC1`, the growth was 108%. `OCC1OC(OC2C(O)C(CO)OC2(CO)OC2OC(CO)C(O)C(O)C2O)C(O)C(O)C1O` (configuration not stated) was tested, and the growth was 88.6%. `Cc1ccc(Cl)cc1NC(=O)N(C)CCO` showed a growth of 98.7%. In the case of `CCOC(=O)C(O)C(O)C(=O)OCC` (configuration not stated), the growth is reported as 107%. Work on `O=c1cc(-c2ccccc2)nc2cc(-c3ccco3)[nH]n12` yielded a growth of 78.7%. Molecule `S=c1[nH]ccn1-c1ccccc1Cl` has a growth of 96.6%. With `C[N+](C)(C)C(=O)c1ccccc1` the growth was 104%. With `CCc1ccc(/C(C#N)=C/C=C/c2ccccc2)cc1` the growth was -5.51% (active). With `O=C(O)c1ccnc(Br)c1` the growth was 112%. In the case of `S=c1nn[nH]c2ccccc12`, the growth is reported as 111%. `O=[N+]([O-])c1ccc(CO)cc1` gave a growth of 105%. With `C#Cc1cccc(NC(=O)c2ccc(Cl)cc2Cl)c1` the growth was 88.2%.
